The values that follow come from PubChem BioAssay AID463173 (ICCB-Longwood Screening Facility, Harvard Medical School, 2010).

Hit rate of the full screen: of about 52,000 compounds, about 4,300 (8.3%) were called active. What follows is part of a selection rich in actives, with near analogues and random picks from the rest. Unmarked numbers belong to inactive results. Rule as the data show it: active = survival mostly below about 52% (no sharp cut-off); inactive = mostly above about 56%.

This test deals with DeltatarO mutant. As to the kind of experiment: growth inhibition of S. aureus wild type versus tarO mutant, primary screen, teichoic acid synthesis inhibitors, RN4220, OD600 (AID 463173). The following applies: OD600, 18 h, hits give low values, screened at 18.75 µg/mL (by protocol).
In the case of `CCOc1ccc(C(=O)Nc2cccc(C(=O)OCc3cc(=O)n4nc(C5CC5)sc4n3)c2)cc1`, the survival is 83%. Regarding `COc1cccc(C(=O)CN2C3=NCCN3c3ccccc32)c1`, the survival is 106%. Then `COc1ccc(-n2nc(C(=O)Nc3ccc(C)cn3)c3c4ccccc4n(C)c3c2=O)cc1`, with 76%; and `Cc1ccc(NC(=O)Cn2cc(C(=O)C3CCCCC3)c3ccccc32)c(C)c1`, with 78%. Then `Cc1ccc(Cl)cc1N1CCN(C(=O)C2CCCN(S(=O)(=O)c3ccc(Br)s3)C2)CC1` (stereo not drawn), with 113%; and `CCn1c(=O)c2cc(C(=O)Nc3cccc(C(F)(F)F)c3)sc2c2ccccc21`, with 84%.

Take `CCOC(=O)c1ccc(NC(=O)CSc2nc3ccccc3c(=O)n2CCC(=O)NC2CCCCC2)cc1`: the survival was 91%. Then `CCc1nnc(SC(CC)C(=O)Nc2cc(C)ccc2C)c2cc3occc3n12` (stereo not drawn), with 79%. For `CCOC(=O)CNc1nnc(SCC(=O)OCC)[nH]c1=O`, the survival was 71%.

In the case of `COc1ccccc1-c1cc(C(F)(F)F)nc(S(=O)(=O)CCCC(=O)Nc2ccc(F)cc2F)n1`, the survival was 67%.

For the molecule `COc1ccc(-c2noc(CSc3nnc(-c4ccncc4)n3-c3ccc(OC)cc3)n2)cc1`, the survival was 92%. For `Cc1cc(C)c(NC(=O)c2cc(S(=O)(=O)NCCC3=CCCCC3)ccc2F)c(C)c1`, the survival was 85%. Then `CS(=O)(=O)CCC(C(=O)Nc1cccc(C(F)(F)F)c1)N1Cc2ccccc2C1=O` (stereo not drawn), with 17% (active); and `O=C(NCCc1ccc(Cl)cc1)c1cc2c(s1)-c1ccccc1OC2`, with 61%; and `CCCCNC(=O)[C@@H](c1ccccc1)N1Cc2ccccc2C1=O`, with 54%.

As for `Cc1ccc(C)c(NC(=O)c2nc(S(C)(=O)=O)ncc2N(Cc2ccc(C(C)(C)C)cc2)Cc2ccco2)c1`, the survival is 55% (active). Consider `Cc1cccc(-c2nc(S(=O)(=O)c3ccc(Cl)cc3)c(N3CCCCCC3)o2)c1`, for which the survival was 46% (active). Then `CCOc1cccc(C(=O)Nc2ccc(Cl)cn2)c1`, with 72%. `O=C(CSc1nc(-c2ccccc2)no1)N1CCCCC1`: the survival was 39% (active). Turning to `Cc1ccc2c(c1)c(=O)c1ccccc1n2CCCC(=O)Nc1ccc(C)c(F)c1`, the survival was 105%. In the case of `CCc1cccc(C)c1NS(=O)(=O)c1cc2[nH]c(=O)c(=O)[nH]c2cc1C` it was 80%; in that of `CCOc1ccc(NC(=O)c2cnc3sc(N4CCOCC4)nn3c2=O)cc1`, 97%; in that of `CN(CC(=O)Nc1ccc(F)cc1F)S(=O)(=O)c1ccc(C(=O)N2CCOCC2)s1`, 88%. Then `O=C(CSc1nnc(-c2ccccc2Br)n1-c1ccccc1)c1ccc(F)cc1`, with 17% (active). Then `COc1ccc(Br)cc1CNC(=O)CN1CCSc2ccccc21`, with 88%; and `COc1ccc(OCc2ccc(-c3nc(C#N)c(N4CCC(C)CC4)o3)o2)cc1`, with 54%. As to `CCOC(=O)c1cc2c(=O)n3ccccc3nc2n(CCOC)c1=NC(=O)c1c(-c2ccccc2Cl)noc1C`, the survival is 180%. Then `COC(=O)CSc1nnc(COc2cccc3ccccc23)o1`, with 46% (active); and `O=C(NCCc1nc2ccccc2n1CCCOc1ccc(Cl)cc1)C1CCCCC1`, with 24% (active); and `Cc1cc(NC(=O)c2cc(-c3ccc(Br)cc3)on2)nn1Cc1ccc(Cl)cc1`, with 155%. Then `Cn1c(=O)cc(SCC(=O)NCCc2ccc(Cl)cc2)c2cc(Cl)ccc21`, with 75%; and `COc1cccc(-c2nnc(SCC(=O)N3CCc4ccccc43)o2)c1`, with 70%. In the case of `Cc1ccc(Nc2ccc(N3CCN(C(=O)c4cccc([N+](=O)[O-])c4)CC3)nn2)cc1` it was 85%. On to `N#C/C(=C\c1ccc[nH]1)C(=O)N1CCc2ccccc2C1`, for which the survival is 72%. In the case of `Cc1cc(C)cc(-n2c(SCC(=O)Nc3ccccc3)nc3c(oc4ccccc43)c2=O)c1` it was 101%; in that of `Cc1ccc(NC(=O)CSc2nnc(C)c(=O)[nH]2)cc1`, 70%; in that of `Cc1ccsc1CN(C(=O)COc1cccc(C)c1C)C1CCS(=O)(=O)C1` (stereo not drawn), 82%.

Take `N=Nc1c(O)n(CC(=O)Nc2ccccc2)c2ccccc12`: the survival was 87%. Then `CCN(CC)c1cc(C)c2cc(NC(=O)c3cccc(F)c3)ccc2n1`, with 42%; and `CC(=O)c1ccc(NC(=O)c2ccc(NC(=O)CCS(=O)(=O)c3cccs3)cc2)cc1`, with 69%. In the case of `COc1cccc(CNC(=O)CCc2nc(-c3ccc(C)cc3)no2)c1` it was 145%; in that of `COc1ccccc1CNC(=O)CSc1nc(-c2ccc(OC)c(OC)c2)cc(C(F)(F)F)n1`, 55%. As to `COc1ccc(C)c2sc(N3CCN(C(=O)c4ccco4)CC3)nc12`, the survival was 17% (active). In the case of `CCOC(=O)c1sc(NC(=O)CSc2nnc(Cn3nnc4ccccc43)n2C)nc1C` it was 94%. Then `Cc1ccc(-c2cn(-c3cccc(Cl)c3)c(S(=O)(=O)CC(=O)Nc3ccccc3F)n2)cc1`, with 61%; and `CCOc1ccc(-c2nn(-c3ccc(F)cc3)c3c2cnc2ccc(F)cc23)cc1`, with 81%; and `CCOC(=O)c1sc2cccc(F)c2c1S(=O)(=O)N1CCN(c2cccc(Cl)c2)CC1`, with 102%. Then `CCOc1ccc(NC(=O)CCS(=O)(=O)c2ccc3nc(C)sc3c2)cc1`, with 55%.

On to `COc1ccc(Nc2nc3ccc(C)cc3nc2-n2nc(C)cc2C)cc1Cl`, for which the survival is 69%. In the case of `Cc1cc(N2CCCCC2)nc2ccc(NC(=O)/C=C/c3ccccc3OC(C)C)cc12` it was 73%. Then `CCc1ccc(CNC(=O)c2nn(-c3ccc(OC)c(Cl)c3)c(=O)c3c2c2ccccc2n3C)cc1`, with 104%; and `CCOc1ccc(NC(=O)CCC(=O)N2CCSc3ccccc32)cc1`, with 75%. Then `Cc1ccc(S(=O)(=O)N(CC(=O)Nc2c(C)cccc2C)c2cccc(Cl)c2)cc1`, with 46% (active).

`Cc1cc(=O)n(Cc2ccccc2)c2c1c(C)nn2C`: the survival is 20% (active).

Turning to `CC(C)(C)C1CCc2onc(C(=O)Nc3sc4c(c3C#N)CCCC4)c2C1` (stereo not drawn), the survival is 105%. In the case of `Cc1cccc(-n2ncc3c(N4CCCCCC4)ncnc32)c1` it was 92%; in that of `CN(C(=O)c1nn(C)c2c1COc1ccccc1-2)c1cccc(C(F)(F)F)c1`, 81%. `Nc1ccc(N2CCN(c3ncc(C(F)(F)F)cc3Cl)CC2)c(C(F)(F)F)c1`: the survival is -5% (active).

Consider `Cc1cccc(NC(=O)c2ccc3c(O)c(S(=O)(=O)c4ccccc4)c(=O)[nH]c3c2)c1C`, for which the survival was 88%. Then `Cc1ccc(-c2nc3sccn3c2Nc2ccc(C)c(C)c2)cc1`, with 36% (active); and `COc1ccc(C(=O)Nc2cc(C)c(O)c(-c3nc4ccccc4s3)c2)cc1OC`, with 51%.

As for `O=C(CSc1nc(-c2ccco2)cc(C(F)(F)F)n1)N1CCCC1`, the survival was 79%. Then `CCCN1C(=O)C2(c3ccccc31)c1c(oc3ccc(F)cc3c1=O)C(=O)N2CCCOC(C)C` (stereo not drawn), with 93%.
